Test results from PubChem BioAssay (EPA / NIEHS).
Records with an inconclusive call do not appear. Active and inactive are the calls of the source. The calls were made as follows: active = hit-call score of the fitted dose curve at least 0.9, where 1 is the maximum; inconclusive = response in the unintended direction; inactive = score below 0.9.

molecular target: human RAR-related Orphan Receptor gamma (RORg), RORC (gene 6097) (UniProt P51449); test: ATG_RORg_TRANS: Attagene TRANS-FACTORIAL HepG2 Assay for human RAR-related Orphan Receptor gamma (RORg) (AID 2283011)
Sequence (P51449 whole entry, looked up): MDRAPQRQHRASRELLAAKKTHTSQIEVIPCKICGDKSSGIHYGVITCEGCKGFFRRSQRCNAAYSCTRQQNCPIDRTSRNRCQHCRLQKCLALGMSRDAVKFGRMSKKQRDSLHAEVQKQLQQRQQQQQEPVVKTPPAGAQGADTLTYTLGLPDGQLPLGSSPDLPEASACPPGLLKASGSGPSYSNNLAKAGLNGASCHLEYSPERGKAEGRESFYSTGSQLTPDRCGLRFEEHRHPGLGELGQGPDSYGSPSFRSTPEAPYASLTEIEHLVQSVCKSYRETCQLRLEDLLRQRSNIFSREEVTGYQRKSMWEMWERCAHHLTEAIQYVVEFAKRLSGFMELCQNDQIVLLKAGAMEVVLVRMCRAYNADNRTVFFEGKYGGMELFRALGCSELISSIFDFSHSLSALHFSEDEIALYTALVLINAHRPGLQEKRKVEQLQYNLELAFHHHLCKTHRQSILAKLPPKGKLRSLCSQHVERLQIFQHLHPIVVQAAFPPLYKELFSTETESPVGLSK
Method: ATG_TRANS is a cell-based, multiplexed-readout assay that uses HepG2, a human liver cell line, with measurements taken at 24 hours after chemical dosing in a 24-well plate.ATG_RORg_TRANS is one of 30 assay component(s) measured or calculated from the ATG_TRANS assay. It is designed to make measurements of mRNA induction, a form of inducible reporter, as detected with fluorescence intensity signals by Reverse transcription polymerase chain reaction (RT-PCR) and Capillary electrophoresis technology.Data from the assay component ATG_RORg_TRANS was analyzed into 1 assay endpoint. This assay endpoint, ATG_RORg_TRANS, was analyzed in the positive analysis fitting direction relative to DMSO as the negative control and baseline of activity. Using a type of inducible reporter, measures of mRNA for gain-of-signal activity can be used to understand the reporter gene at the transcription factor-level as they relate to the gene RORC. Furthermore, this assay endpoint can be referred to as a primary readout, because this assay has produced multiple assay endpoints where this one serves a reporter gene function. To generalize the intended target to other relatable targets, this assay endpoint is annotated to the nuclear receptor intended target family, where the subfamily is orphan.
Human liver HepG2 cells are transiently transfected with multiple reporter transcription units (MRTUs) in 6-well plates using FuGene 6 reagent (Roche; 3 ml FuGene/1 mg DNA). The MRTU constructs are regulated by a cis-regulating element (promoter). […] A major difference between the CIS and TRANS system is that in CIS activities of endogenous TFs are measured, whereas the TRANS assay evaluates changes in activities of exogenous, chimeric NR-Gal4 proteins. […] At the end of 24 hour incubation, total RNA was isolated using TriZol reagent (Invitrogen). The isolated RNA is then reverse-transcribed using oligo(dT) primer and Mo-MLV reverse transcriptase (Invitrogen) with DNAse I (Ambion) treatment for 30 min. The one-tenth of the produced cDNA was amplified by PCR using Taq DNA polymerase (Invitrogen) and two reporter sequence-specific primers. The PCR products were fluorescently labeled by primer extension with 6-arboxyfluorescein (6-FAM) 5'-labeled reporter sequence-specific primer (2 min at 95 C, 20 s at 68 C and 10 min at 72 C) and these products were digested with 5U of HpaI (New England Biolabs) for 2h at 37 C. The fragments were purified using Qiaquick PCR columns (Qiagen), analyzed on an ABI 3130xL genetic analyzer (Applied Biosystems) with peak positions identified by using a set of X-rhodamine (ROX)-labeled MapMarker1000 molecular weight standards (BioVentures). The raw capillary electrophoresis data was processed using Attagraph software (Attagene).

outcome, inactive:
Cc1c(N(C)C)c(=O)n(-c2ccccc2)n1C
Cc1ccc(O)c(C(C)(C)C)c1
CCCCCC(=O)OCCc1ccccc1
O=C[C@H](O)[C@H](O)[C@H](O)CO
CCCCCCCCCCCCSC
Nc1ccc(F)c([N+](=O)[O-])c1
CCC(C)CCCC(C)(C)O (stereo not given)
O=C(O)CCSCCC(=O)O
COc1ccc(OC)c(OC)c1
CCCC(C)C=O (stereo not given)
CCC(=O)OCc1ccccc1
Cc1ccc2n[nH]nc2c1
CCCC(=O)OCCC(C)CCC=C(C)C (stereo not given)
Cc1ccc(C(C)C)cc1O
O=P(c1ccccc1)(c1ccccc1)c1ccccc1
CC(=O)C(=O)O
CC(=O)OCCOC(C)=O
Nc1cc(N)cc(C(=O)O)c1
O=c1oc(=O)c2cc3c(=O)oc(=O)c3cc12
O=C(O)CCCCC1CCSS1 (stereo not given)
Cc1ccc2sc3cccc(C)c3c2c1
O=C(O)CN(CCN(CC(=O)O)CC(=O)O)CCN(CC(=O)O)CC(=O)O
Nc1cc(Cl)c(O)c(Cl)c1
C=CC(=O)OCCOCCOCC
CCCCOCCOCCSC#N
OC1C(O)C(O)C(O)C(O)C1O (stereo not given)
CC1=CCC2C(C1)C2(C)C (stereo not given)
COc1ccc(Cl)cc1C
NCCCCCCN
CC(C#N)(CCC(=O)O)N=NC(C)(C#N)CCC(=O)O (stereo not given)
CC(C)=CCC/C(C)=C/COC=O
CCCCCCOC(=O)CC
CCc1c(C)cc(N)c(CC)c1N
CCCCCCCCCCCCCOS(=O)(=O)O
O=C(O)c1cn(-c2ccc(F)cc2)c2cc(N3CCNCC3)c(F)cc2c1=O
COc1ccc(NC(=O)CC(C)=O)cc1
O=Cc1ccc(Cl)c([N+](=O)[O-])c1
CC(=O)Nc1ccc(C)cc1C
c1ccc2c(c1)c1cccc3ccc4cccc2c4c31
CC(C)=CCC[C@](C)(O)[C@@H]1CC=C(C)CC1
